Values without a mark were called inactive. The source made the active and inactive calls.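 How the source made its calls, unless noted: active means inhibition above 50%; inactive means the rest.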
assay: antimalarial activity against Dd2 strain (AID 2302;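 active means growth inhibition above 50% at the single 2 µM test dose, taken to imply half-maximal potency below 2 µM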;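 further: 0% = DMSO untreated growth and 100% = chloroquine plus artemisinin killed control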); details: P. falciparum Dd2 in RBCs, LDH growth readout, 72 h; at 2 µM; hits give high values

Row | SMILES | growth inhibition
1 | Nc1ncc(-c2ccccc2)cc1/C=C/c1cccnc1 | 9%
2 | O=C(/C=C/c1ccc(Cl)cc1)NCCCCCN1CCCN(C(=O)Nc2ccc(F)c(Cl)c2)CC1 | 6%
3 | Ic1cc(Nc2ncnc3ccsc23)ccc1OCc1ccccc1 | 81% (active)

assay: human hepatoma cell viability loss – ATP luminescence, cytotoxicity control for P. falciparum antimalarial project, primary screen (AID 2303); details: HepG2 viability, 24-48 h, at 10 µM, hits give high values;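 further: 0% = DMSO wells and 100% = digitonin-killed cells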

Row | SMILES | inhibition
4 | N#Cc1cccc(C(=O)Nc2cccc(-c3ccc(C(=O)Nc4cccnc4)cc3)c2)c1 | 39%
5 | Cc1ccc(Cl)cc1NC(=O)c1c(-c2ccccc2Cl)noc1C | 9%
6 | COc1cc(C)c(C(O)CNC(C)CCc2ccccc2)cc1C (stereo not drawn) | 1%
7 | Cc1cc(N(C)C)nc(Nc2ccc(NS(=O)(=O)c3ccccc3)cc2)n1 | -3%
8 | c1ccc(-c2cccc(-c3ccccn3)n2)nc1 | 45%
9 | Cc1cc(NC2CCCC2)nc(Nc2ccccc2C)n1 | -2%
10 | CC1CCN(c2nc(C(=O)Nc3cccc4c3CCCC4)c(C(C)C)s2)CC1 | 14%
11 | Cc1cc(N[C@@H](CC(C)C)C(=O)NCCc2ccccc2)nc(NCCc2ccc(F)cc2)n1 | 12%
12 | CCCNC(=O)C1Cc2cc(OC)c(OC)cc2C2(N1)C(=O)N(Cc1cccc(OC)c1)c1ccccc12 (stereo not drawn) | 11%
13 | Cc1cc(NC(=O)CCCN2CCN(c3cccc(Cl)c3Cl)CC2)ccc1N1CCN(C(C)C)CC1 | 86% (active)
14 | CN1C(C)(C)CC(NC(=O)c2ccc(-c3nc4ccc(Cl)cc4[nH]3)cc2)CC1(C)C | 23%
15 | Cc1cccc(CNc2nc(C)cc(N[C@@H](CC(C)C)C(=O)NCCOc3ccccc3)n2)c1 | 15%
16 | COc1ccc(CCNC(=O)c2cc3c(=O)n4cccc(C)c4nc3n(C)c2=N)cc1 | 22%
17 | COc1ccc2nccc([C@@H](O)CN3CCC(NC(=O)C(c4ccsc4)N4CCN(c5ccccc5)CC4)CC3)c2c1 (stereo partly drawn) | 24%
18 | CCOc1ccc(-n2nc3c(Cl)nnc(-c4ccccc4)c3c2-c2ccccc2)cc1 | 0%
19 | CCCNCc1ccc(-c2ccc(CN(CCOC)C(=O)c3ccco3)cc2)nc1 | 1%
20 | Cc1nc(N)nc(N)c1OCc1cccc2ccccc12 | 63% (active)
21 | O=C(Nc1ccc(OC(F)(F)F)cc1)Nc1ccc([N+](=O)[O-])cc1 | 41%

Row | SMILES | inhibition
22 | CC(C)(C)CCN1CCC(NC(=O)c2ccc(-c3cccc(C(F)(F)F)c3)s2)CC1 | 95% (active)
23 | C=CCNC(CCCCC)c1ccc(OCCOc2ccc(C(CCCCC)NCC=C)cc2)cc1 (stereo not drawn) | 100% (active)
24 | CC(C)(C)c1ccc(NC(=O)c2cccc(CN3CCCN(Cc4cccc(O)c4)CC3)c2)cc1 | 97% (active)
25 | O=C(Nc1ccc(C(F)(F)F)cc1)c1ccc(S(=O)(=O)NC2CCCN(CC3CCCCC3)C2)cc1 (stereo not drawn) | 45%
26 | Cc1ccoc1C(=O)Nc1ccc(-c2cccc(-c3nc4c(C)cccc4[nH]3)c2)cc1 | 15%
27 | CS(=O)(=O)N(c1ccc(F)cc1)c1cc(C(=O)N[C@@H](Cc2ccccc2)[C@H](O)CNCc2cccc(C(F)(F)F)c2)cc(N2CCCC2=O)c1 | -4%
28 | Cc1[nH]nc2ccc(-c3cc(OC[C@@H](N)Cc4ccccc4)cnc3-c3ccc(OCc4cccc(F)c4)cc3)cc12 | 97% (active)
29 | Cc1ccc2[nH]c(-c3ccc(/C=C/C(=O)NC4CCN(Cc5ccccc5)CC4)cc3)nc2c1C | 22%
30 | CN1CCN(CCCNCc2cccc(-c3ccc(CNCCc4ccccc4)cc3)c2)CC1 | 36%
31 | O=C(Nc1ccc2oc(-c3ccc(Br)cc3)nc2c1)c1ccc([N+](=O)[O-])o1 | 9%
32 | N#Cc1ccc(-c2ccc(C(=O)NCCCCN3CCC(c4ccc5c(c4OCC(N)=O)CCCC5)CC3)nc2)cc1 | 21%
33 | CCN(CC)CCN1C(=O)c2oc3ccc(Cl)cc3c(=O)c2C1c1ccc(SC)cc1 (stereo not drawn) | -5%
34 | O=[N+]([O-])c1cccc(-c2nc(-c3ccc(Br)cc3)[nH]c2-c2ccc(Br)cc2)c1 | 6%
35 | COc1cccc(CN2CCC3(CC2)CN(C(=O)Nc2ccc(Cl)c(Cl)c2)C3)c1 | 29%
36 | COc1ccc(C(=O)O)cc1OCc1ccccc1 | -3%
37 | CNCCNC(=O)C1Cc2c([nH]c3c(C)cccc23)C(c2ccc(Cl)c(Cl)c2)N1 (stereo not drawn) | 13%
38 | Cc1cc2ncc(C(N)=O)c(Nc3ccc(N4CCOCC4)cc3)c2cc1S(C)(=O)=O | -10%

Source: PubChem BioAssay
